Source: PubChem BioAssay AID1672 (Johns Hopkins Ion Channel Center, 2009)
About 2,600 (0.84%) of roughly 310,000 compounds were called active. Only a selection was taken, and actives are over-represented in it overall. Unmarked numbers belong to inactive results.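 The calls were made as follows: active = fluorescence ratio B-score at or below minus 3 SD of library scores, with starting-brightness B-score within 2 SD (cut at about -4.2 in these data); inactive = the rest.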

Each compound was assayed against Inward rectifier potassium channel 2 (Mus musculus) (UniProt P35561) (assay: blocks the mouse Kir2.1 inward-rectifier potassium channel (AID 1672;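 also: channel flux triggered by added potassium and thallium sulfate stimulus; B-score of peak minus minimum fluorescence over baseline after thallium stimulus; more negative B-score means stronger Kir2.1 block with less thallium influx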)). Conditions: HEK293-Kir2.1, FluxOR thallium flux fluorescence; at 10 µM; active compounds read low.
Chain of Inward rectifier potassium channel 2 (Mus musculus) (P35561 whole entry, looked up): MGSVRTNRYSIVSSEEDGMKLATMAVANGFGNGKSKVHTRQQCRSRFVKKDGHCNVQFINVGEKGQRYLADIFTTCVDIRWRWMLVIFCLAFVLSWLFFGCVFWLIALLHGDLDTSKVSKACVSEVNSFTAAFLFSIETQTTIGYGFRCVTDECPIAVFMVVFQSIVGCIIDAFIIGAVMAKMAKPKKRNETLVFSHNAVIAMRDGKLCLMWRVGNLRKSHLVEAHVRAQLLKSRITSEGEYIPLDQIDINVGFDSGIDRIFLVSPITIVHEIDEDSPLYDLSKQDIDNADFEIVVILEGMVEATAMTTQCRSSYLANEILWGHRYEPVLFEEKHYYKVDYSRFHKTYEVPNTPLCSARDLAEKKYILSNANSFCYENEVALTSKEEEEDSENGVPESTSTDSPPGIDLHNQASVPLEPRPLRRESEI
For `COc1ccc(OCC(O)CN(C)C(=O)C(C)Oc2ccccc2)cc1` (stereo unspecified), the B-score was -0.09. For `COc1ccc(N2CC(NS(=O)(=O)c3ccc4ccccc4c3)CC2=O)cc1` (stereo unspecified), the B-score was 0.13. With `Cc1nnnn1/C(=C\c1ccccc1)C(=O)OCC(=O)N1CC2(C)CC1CC(C)(C)C2` (stereo unspecified) the B-score was -4.63 (active). `CC(=O)Nc1cccc(C(=O)OCC(=O)NCc2cc(C)c(O)c(C)c2)c1` showed a B-score of -1.5. `Cc1ccc(OCC(=O)OC(C)CN(C)Cc2ccccc2)cc1` (stereo unspecified) was tested, and the B-score was 0.74. `Cc1ccn2c(=O)nc(SCC(=O)NCc3ccc4c(c3)OCO4)nc2c1` showed a B-score of -1.61. Compound `COc1ccccc1CC(=O)NCCc1c[nH]c2ccccc12` has a B-score of -0.19. Work on `CC1CC(=O)Nc2ccccc2N1S(=O)(=O)c1cccs1` (stereo unspecified) yielded a B-score of -0.1. `Cc1ccc(OCC(O)CN2CCN(CC(O)COc3ccc(C)cc3Cl)CC2)c(Cl)c1` (stereo unspecified) was tested, and the B-score was 0.66. Work on `CN(C)S(=O)(=O)c1cccc(-c2nn(-c3ccccc3)cc2/C=C2\SC(=S)N(CC(=O)O)C2=O)c1` yielded a B-score of 0.81. With `CCOc1ccc(NS(=O)(=O)c2ccc(C(=O)NCC(c3ccccc3OC)N3CCCC3)cc2)cc1` (stereo unspecified) the B-score was -0.36. Compound `COc1ccccc1NS(=O)(=O)c1ccc(C)c(C(=O)NCC(c2ccco2)N(C)C)c1` (stereo unspecified) has a B-score of -0.98. `C=CCC1(C(=O)N(C)Cc2ccccc2)CCN(C(=O)OC(C)(C)C)CC1` gave a B-score of 0.59. For `COc1ccccc1C(=O)N1CC2(C)CC1CC(C)(C)C2` (stereo unspecified), the B-score was -0.99. `C#CCNC(=O)[C@H](Cc1ccc(C(=O)c2ccccc2)cc1)NC(=O)OC(C)(C)C` gave a B-score of -2.31. With `c1ccc(CSc2nnc(-c3ccco3)n2Cc2ccccc2)cc1` the B-score was -8.28 (active). Work on `CC(C)(C)n1nc(Cc2cccc3ccccc23)c(C#N)c1N` yielded a B-score of 0.39. `O=C(Nc1cc(Cl)ccc1N1CCOCC1)c1ccc(N2CCCC2=O)cc1` showed a B-score of -0.11. `O=C(c1ccc(Cl)s1)N(Cc1nnc(-c2ccccc2Cl)o1)C1CC1` gave a B-score of 1.76. Compound `COc1ccccc1CSc1ncc(-c2ccc([N+](=O)[O-])cc2)[nH]1` has a B-score of 0.65. In the case of `Cc1[nH][nH]c(=O)c1C(c1ccc(-c2ccc(Cl)cc2)o1)c1c(C)[nH][nH]c1=O`, the B-score is reported as -9.44 (active). With `O=C(/C=C/c1ccc(Cl)c([N+](=O)[O-])c1)c1cccnc1` the B-score was -0.86. Compound `COCCNC(=S)N(Cc1cccnc1)Cc1ccc(OC)c(OC)c1` has a B-score of -0.71. With `CCOc1ccc(NS(=O)(=O)c2cc(C)c(C)cc2C)cc1` the B-score was -1.54. `O=C(N/N=C/c1cc(Br)c(O)c([N+](=O)[O-])c1)C(O)(c1ccccc1)c1ccccc1` was tested, and the B-score was 1.06. Compound `O=C(NCc1ccncc1)c1ccc(NS(=O)(=O)c2cccc([N+](=O)[O-])c2)cc1` has a B-score of 0.45. For `CCCCOC(=O)CNc1nnc(SCC(=O)OCC)[nH]c1=O`, the B-score was -5.69 (active). Compound `CCOC(=O)c1cc(C(C)C)sc1NC(=O)COC(=O)c1nccnc1N` has a B-score of -0.16. For `Cn1c(SCC(=O)c2ccccc2)ncc(C(=O)Nc2ccc(F)cc2)c1=O`, the B-score was 1.98. `Nc1ccccc1SCc1cc([N+](=O)[O-])cc2c1OCOC2` was tested, and the B-score was -4.96 (active). In the case of `C=CCn1c(=O)c2ccccc2n2c(SCC(=O)N3CCCc4ccccc43)nnc12`, the B-score is reported as 0.08. `COc1ccc(NC(=O)C(=O)NCC(c2ccco2)N2CCc3ccccc3C2)cc1` (stereo unspecified) showed a B-score of 1.13. Compound `Cn1c(CCCOc2ccc(Cl)cc2Cl)n[nH]c1=S` has a B-score of 1.02. In the case of `O=C(NCCC1CCCCN1S(=O)(=O)c1cccs1)C(=O)Nc1ccc(F)cc1F` (stereo unspecified), the B-score is reported as -1.66. In the case of `C=CCNC(=S)N/N=C/c1ccc(OCc2ccccc2)cc1`, the B-score is reported as -1.45. `c1ccc(CSc2nnc(-c3ccco3)c(-c3ccco3)n2)cc1` was tested, and the B-score was 0.54. `Cc1ccc(S(=O)(=O)N(Cc2cccc([N+](=O)[O-])c2)C(=O)N2CCN(C)CC2)cc1` was tested, and the B-score was 1.58. With `Cc1c(Cl)cccc1NC(=S)NCC(O)c1ccccc1` (stereo unspecified) the B-score was -4.47 (active). Compound `Cc1nn(CCOc2ccccc2)c(=O)n1-c1ccccc1F` has a B-score of -0.66. Compound `O=C(O)C1CC=CCC1C(=O)Nc1ccccc1C(=O)N1CCN(c2ccccc2)CC1` (stereo unspecified) has a B-score of -0.23. `O=C(Nc1cnn(Cc2ccc(Cl)cc2)c1)C1CCCC1` gave a B-score of -1.43. With `Nc1ccccc1SC(C[N+](=O)[O-])c1ccccc1` (stereo unspecified) the B-score was -7.5 (active). `CC1CC(=S)Nc2ccccc2N1Cc1ccccc1` (stereo unspecified) was tested, and the B-score was -4.8 (active). Compound `CC1CN(C(=O)CCC(=O)NC2CCN(Cc3ccccc3)CC2)c2ccccc2O1` (stereo unspecified) has a B-score of 2.27. Compound `C=CCSc1nnc2c(n1)-c1cccc3cccc-2c13` has a B-score of 1.16. With `Cc1ccc(-n2c(Cc3cccs3)nnc2SCC(=O)OC(C)C)cc1` the B-score was -2.12. `CN(C)CCOC1c2ccccc2-c2ccccc21` showed a B-score of 0.04. Compound `O=C(CN1C(=O)NC2(CCCC2)C1=O)OCCOc1ccc(F)cc1` has a B-score of 0.63. `CCCCCC(=O)N1CCN(S(=O)(=O)c2ccc3c(c2)OCCCO3)CC1` was tested, and the B-score was -1.7. For `Cc1ccc(CN2CCN(c3ccccc3Cl)CC2)o1`, the B-score was -1.98. `COc1cccc(-c2cccc(NC(=O)C3CCN(C4CCC4)CC3)c2)c1` showed a B-score of -0.09. With `O=C(NCCc1c[nH]c2ccccc12)C1CCN(Cc2ccc(Br)cc2)CC1` the B-score was -5.88 (active). In the case of `OCCNc1nc2ccccc2n1-c1ncnc2sc3c(c12)CCC3`, the B-score is reported as -8.97 (active). Compound `Cc1ncc(CO)c(/C=N/NC(=O)c2cccc(S(=O)(=O)N3CCCC3)c2)c1O` has a B-score of -1.2. In the case of `COc1cc(-c2nnc(NC(=O)C3=COCCO3)o2)cc(OC)c1OC`, the B-score is reported as 0.99. With `CCn1c(=O)cc(SCC(=O)NCCC2=CCCCC2)c2ccccc21` the B-score was -8.59 (active). In the case of `CC1CN(C(=O)CCC(=O)NCCCN2CCC(Cc3ccccc3)CC2)c2cc(Cl)ccc2O1` (stereo unspecified), the B-score is reported as -9.24 (active). In the case of `O=C(NCC(c1ccco1)N1CCc2ccccc21)c1cccc(F)c1` (stereo unspecified), the B-score is reported as -0.73. `CC(=O)c1cc(CN2CCC(C(=O)Nc3cccc(-c4cscn4)c3)CC2)cs1` was tested, and the B-score was -2.25. `O=C(Nc1nc2ccc([N+](=O)[O-])cc2s1)c1ccc(S(=O)(=O)N2CCCc3ccccc32)cc1` gave a B-score of 1.56. `COc1ccc2c(c1)C(=O)Nc1cc(Cl)ccc1N2` was tested, and the B-score was 0.62. With `CCOc1ccc(CCNC(=O)COC(=O)c2ccc(F)c(S(=O)(=O)N3CCOCC3)c2)cc1OCC` the B-score was 0.3. `COC(=O)[C@@]12CCCN1[C@H](c1ccc(-c3ccc(F)cc3)c(OC)c1)[C@H]1C(=O)N(C)C(=O)[C@H]12` showed a B-score of -0.2. `CC(=O)c1ccc(S(=O)(=O)NC2CC(=O)N(c3ccc4c(c3)OCCO4)C2)cc1` (stereo unspecified) gave a B-score of 2.09. In the case of `O=C(COc1coc(CN2CCN(c3ccccc3)CC2)cc1=O)Nc1ccccc1F`, the B-score is reported as -0.62. In the case of `COc1ccc(CCN=C2SCC(=O)N2Cc2ccccc2)cc1OC`, the B-score is reported as -8.95 (active). For `O=C(COc1coc(CN2CCN(c3ccccc3)CC2)cc1=O)N1CCc2ccccc21`, the B-score was 0.28. In the case of `CN(/N=C/c1ccccc1)C(=S)c1ccccc1`, the B-score is reported as 1.83. Work on `COc1cccc(NC(=O)CSc2nccn(-c3ccc4c(c3)OCCO4)c2=O)c1` yielded a B-score of -0.69. In the case of `O=C(Cc1c[nH]c2ccccc12)OCCOC(=O)Cc1c[nH]c2ccccc12`, the B-score is reported as -7.97 (active). Compound `COc1cccc(CN(C)C(=O)CC23CC4CC(CC(C4)C2)C3)c1OC` has a B-score of 0.01. `C=C(C)Cn1c(C)cc(C)c(S(=O)(=O)c2ccccc2C)c1=O` was tested, and the B-score was -4.55 (active). `CCCCCCCCCCCCN1[C@@H](CC(C)=O)c2cc(F)cc(F)c2S1(=O)=O` showed a B-score of 1.64. For `CCOc1ccc(NS(=O)(=O)c2ccc(C(=O)NC3CCN(Cc4ccccc4)CC3)cc2)cc1`, the B-score was -0.37. With `COc1ccccc1CN(C)C(=O)c1cc2ccccc2o1` the B-score was -0.72. Work on `CC12CCC(=O)N1C(C(=O)Nc1ccc(F)c(F)c1F)CS2` (stereo unspecified) yielded a B-score of 1.46. Work on `CCOc1ccc(/C=C/C(=O)N(CC)CC(=O)NCc2cccs2)cc1OC` yielded a B-score of 0.23. With `O=C(Nc1cccc2c1CCCC2)c1ccc(F)cc1` the B-score was -0.09. With `COc1ccc(Nc2ncnc3sc(C)cc23)cc1` the B-score was -6.13 (active). In the case of `COc1ccc(NC(=O)CN(C)C(=O)c2ccc(NC3CC3)c([N+](=O)[O-])c2)cc1`, the B-score is reported as 0.91. `Nc1ccc(C(=O)N2CCN(S(=O)(=O)c3ccc(Cl)cc3)CC2)cc1[N+](=O)[O-]` was tested, and the B-score was 0.63. `O=C(NNC(=O)c1ccc(-c2ccccc2)cc1)Nc1ccccc1` was tested, and the B-score was -0.44. With `COc1ccccc1C(=O)NC(CCSC)C(=O)N1CCN(C/C=C/c2ccccc2)CC1` (stereo unspecified) the B-score was -1.22. In the case of `Cc1sc2ncnc(N3CCC(C(=O)NNC(=O)c4ccc(F)cc4)CC3)c2c1C`, the B-score is reported as 0.05. Work on `CN(Cc1nc2ccccc2s1)C(=O)c1ccc(F)cc1` yielded a B-score of 1.03. `COc1ccccc1N1CCN(c2nc(C)cc(=O)[nH]2)CC1` gave a B-score of 0.62. For `Cc1ccc(N2CC(C(=O)N3CCC4(CC3)CC(=O)c3ccccc3O4)CC2=O)cc1C` (stereo unspecified), the B-score was 0.05. `CCN(CC)C(=O)CC(c1ccc2c(c1)OCO2)c1c(OC)cc(OC)c2c(-c3ccccc3)cc(=O)oc12` (stereo unspecified) showed a B-score of 1.58. For `O=C(Nc1ccc(OC(F)(F)F)cc1)c1ccc2c(c1)no[n+]2[O-]`, the B-score was 0.38. Compound `CCOc1ccc(S(=O)(=O)NCCC(=O)N2CCCCCCC2)cc1` has a B-score of -0.07. Work on `NC(=O)c1cc(S(=O)(=O)NCCCc2ccco2)cs1` yielded a B-score of -1.45.
